# According to PubChem BioAssay:
# For some of these results: Potency and affinity values are given separately. The source made the active and inactive calls.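 How the source made its calls, unless noted: active means primary screen hit whose calcium fluorescence ratio, in both repeats, exceeds the weak agonist control mean by 3 SD; inactive means the rest.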
# Experiments:
# [1] = system: TRPC4 beta (transient receptor potential cation channel C4), mouse; assay: activators of mouse TRPC4 channel, confirmation, cell-based, Fluo4 calcium, HEK293 TRPC4beta/mu-opioid, duplicates, 10 µM (AID 2426;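 active means fluorescence ratio normalized to control raised more than 50% in primary screen plus both repeat runs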); conditions: Fluo4 calcium fluorescence, at 10 µM; stronger effect = higher value
# [2] = system: transient receptor potential cation channel C4 beta (TRPC4), mouse; assay: activators of mouse TRPC4 channel, confirmation, cell-based, second round, Fluo4, HEK293 TRPC4beta/mu-opioid, 1 µM (AID 2461;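 active means primary screen active and over 50% activation in each of two duplicate runs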); conditions: Fluo4 calcium fluorescence, at 1 µM; stronger effect = higher value
# [3] = system: TRPC4 (transient receptor potential cation channel C4 beta), mouse; assay: positive allosteric modulators of mouse TRPC4, confirmation, cell-based, second round, Fluo-4, HEK293 TRPC4beta/mu-opioid, 1 µM (AID 2554;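 active means primary screen hit whose fluorescence ratio, in both repeats, exceeds the weak agonist control mean by 3 SD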); conditions: DAMGO EC20, Fluo-4 calcium flux, at 1 µM; stronger effect = higher value
# [4] = system: TRPC4 beta (transient receptor potential cation channel C4), mouse; assay: positive allosteric modulators of mouse TRPC4, confirmation, cell-based, Fluo-4, HEK293 TRPC4beta/mu-opioid (AID 2555); conditions: DAMGO EC20, Fluo-4 calcium flux, at 10 µM; stronger effect = higher value
# [5] = target: Short transient receptor potential channel 4 (Mus musculus) (UniProt Q9QUQ5); assay: inhibitors of mouse TRPC4 channel, confirmation, cell-based, Fluo4, HEK293 TRPC4beta/mu-opioid (AID 2636;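 active means calcium signal cut by more than 3 SD below the full-agonist control yet still positive, in both repeats and the earlier primary screen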); conditions: DAMGO, Fluo4 calcium flux, at 10 µM; stronger effect = higher value
# [6] = target: Short transient receptor potential channel 4 (Mus musculus) (UniProt Q9QUQ5); assay: inhibitors of mouse TRPC4 channel, confirmation, cell-based, second round, Fluo4, HEK293 TRPC4beta/mu-opioid, 1 µM (AID 2637;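 active means calcium signal ratio cut to more than 3 SD under the fully stimulated control mean yet still positive, in both repeats and the primary screen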;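 on inhibition: percent of integrated ratio relative to wells lacking test compound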); conditions: Fluo4 calcium flux, DAMGO, at 1 µM; stronger effect = higher value
# [7] = target: Short transient receptor potential channel 4 (Mus musculus) (UniProt Q9QUQ5); assay: mouse TRPC4 channel activators, dose response, cell-based, HEK293 TRPC4/mu-opioid, Fluo-4 calcium (AID 434937;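 active means primary screen activator hit with a dose response curve and TRPC4 channel activation at any tested dose; inactive means no activation, no dose response, or not a primary hit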)
# [8] = target: Short transient receptor potential channel 4 (Mus musculus) (UniProt Q9QUQ5); assay: TRPC4 positive allosteric modulators, dose response, cell-based, HEK293 TRPC4/mu-opioid, Fluo-4 calcium, EC20 DAMGO (AID 434941;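 active means earlier screen potentiator hit that boosts the TRPC4 ion channel at some dose, with a dose response; inactive means no potentiation, no dose response, or not a prior hit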;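 further: calcium entry triggered by an EC20 dose of DAMGO at the co-expressed mu-opioid receptor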)
# [9] = target: Short transient receptor potential channel 6 (Mus musculus) (UniProt Q61143); assay: inhibition of mouse TRPC6 channel, confirmation, selectivity assay for TRPC4 inhibitor project, cell-based, HEK293, membrane potential dye, duplicate (AID 434948;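 active means active in primary screen and both duplicates, each dropping signal beyond three positive-control SD with fluorescence still positive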); conditions: HEK293 TRPC6, membrane potential dye fluorescence, at 10 µM, stimulated with maximal-effect acetylcholine; stronger effect = higher value
# [10] = target: Short transient receptor potential channel 6 (Mus musculus) (UniProt Q61143); assay: activation of mouse TRPC6 channel, confirmation, selectivity assay for TRPC4 activator project, cell-based, HEK293, membrane potential dye, duplicate (AID 434950;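 active means membrane potential signal rise above negative control mean plus 3 SD in both duplicates, also active in the earlier TRPC4 screen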); conditions: HEK293 TRPC6, membrane potential fluorescence, at 10 µM; stronger effect = higher value
# [11] = target: Short transient receptor potential channel 6 (Mus musculus) (UniProt Q61143); assay: TRPC6 potentiation by TRPC4 potentiator hits, confirmation, selectivity assay for TRPC4 potentiator project, HEK293 cells, membrane potential dye, duplicate (AID 434952;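 active means compound raising the membrane signal above positive-control mean plus 3 SD in both repeats, and a primary screen hit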); conditions: HEK293 TRPC6, membrane potential dye fluorescence, at 10 µM, maximal acetylcholine added after compound; stronger effect = higher value
# [12] = target: Short transient receptor potential channel 4 (Mus musculus) (UniProt Q9QUQ5); assay: calcium flux activators in TRPC4/5HT1a cells, counter-screen for TRPC4 activator project, cell-based, second counter screen, HEK293 TRPC4/5HT1a, Fluo-4 (AID 434977;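 active means calcium signal rise above buffer-control mean plus 5 SD in both duplicates, and also a hit in the primary screen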); conditions: Fluo-4 calcium flux, at 10 µM; stronger effect = higher value
# [13] = calcium flux inhibitors in TRPC4/5HT1a cells, confirmation, counter-screen for TRPC4 inhibitor project, cell-based, second counter screen, HEK293 TRPC4/5HT1a, Fluo-4 (AID 434978;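 active means primary screen active whose calcium signal fell more than 3 SD beyond the full-serotonin control mean in both duplicate plates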;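 on outcome: serotonin given first at submaximal then at maximal dose after compound preincubation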); conditions: Fluo-4 calcium flux, at 10 µM, serotonin added to trigger calcium flux; stronger effect = higher value
# [14] = system: TRPC4 (mouse), co-expressed with 5HT1a in HEK293; assay: calcium flux potentiators in TRPC4/5HT1a cells, confirmation, counter-screen for TRPC4 potentiator project, cell-based, second counter screen, HEK293 TRPC4/5HT1a, Fluo-4 (AID 434979;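 active means signal rise over 3 SD above mean of control wells given weak agonist, in both repeats and first screen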); conditions: Fluo-4 calcium flux, at 10 µM, serotonin added at its EC20 dose; stronger effect = higher value
# [15] = calcium flux activation in mu-opioid HEK293 cells, confirmation, counter-screen for TRPC4 activator project, cell-based, HEK293 mu-opioid receptor line (AID 449723;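 active means hit in primary screen, with calcium signal over 5 SD above buffer well mean in both duplicates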;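 further: counter screen cells carry the mu-opioid receptor alone and lack TRPC4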); conditions: Fluo-4 calcium fluorescence, at 10 µM; stronger effect = higher value
# [16] = calcium flux enhancement in mu-opioid HEK293 cells, confirmation, counter-screen for TRPC4 allosteric potentiator project, cell-based, HEK293 mu-opioid receptor line (AID 449724;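 active means calcium signal rise more than 3 SD above the low-dose agonist control mean, in both duplicate plates and the primary screen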); conditions: Fluo-4 calcium flux, at 10 µM, compound added before EC20 DAMGO stimulus; stronger effect = higher value
# Chain of Short transient receptor potential channel 4 (Mus musculus) (Q9QUQ5 whole entry, looked up): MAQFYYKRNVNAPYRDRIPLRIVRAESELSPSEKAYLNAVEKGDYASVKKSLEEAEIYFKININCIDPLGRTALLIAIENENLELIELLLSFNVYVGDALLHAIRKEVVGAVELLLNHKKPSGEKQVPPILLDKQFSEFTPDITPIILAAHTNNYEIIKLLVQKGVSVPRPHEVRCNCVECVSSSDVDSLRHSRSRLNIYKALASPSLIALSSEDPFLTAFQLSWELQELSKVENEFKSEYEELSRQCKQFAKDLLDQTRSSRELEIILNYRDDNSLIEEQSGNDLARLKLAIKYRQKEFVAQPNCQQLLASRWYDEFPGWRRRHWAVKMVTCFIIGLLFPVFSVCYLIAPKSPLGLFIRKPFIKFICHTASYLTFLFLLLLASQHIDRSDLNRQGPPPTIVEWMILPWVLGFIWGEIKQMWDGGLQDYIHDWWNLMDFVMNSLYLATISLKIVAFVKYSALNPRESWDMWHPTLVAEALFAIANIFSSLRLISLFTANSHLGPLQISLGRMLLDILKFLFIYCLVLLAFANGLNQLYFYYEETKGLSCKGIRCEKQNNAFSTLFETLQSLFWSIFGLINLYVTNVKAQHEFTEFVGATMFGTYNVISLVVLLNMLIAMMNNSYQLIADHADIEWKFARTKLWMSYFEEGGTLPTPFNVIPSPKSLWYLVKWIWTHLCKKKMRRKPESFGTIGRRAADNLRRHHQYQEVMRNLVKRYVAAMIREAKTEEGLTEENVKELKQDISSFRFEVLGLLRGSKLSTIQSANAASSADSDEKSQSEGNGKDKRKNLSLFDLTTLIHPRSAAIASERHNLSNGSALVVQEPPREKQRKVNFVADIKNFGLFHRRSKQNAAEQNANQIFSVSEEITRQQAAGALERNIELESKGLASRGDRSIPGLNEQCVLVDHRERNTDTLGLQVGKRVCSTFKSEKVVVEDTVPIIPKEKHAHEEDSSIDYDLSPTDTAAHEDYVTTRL
# Chain of Short transient receptor potential channel 6 (Mus musculus) (Q61143 whole entry, looked up): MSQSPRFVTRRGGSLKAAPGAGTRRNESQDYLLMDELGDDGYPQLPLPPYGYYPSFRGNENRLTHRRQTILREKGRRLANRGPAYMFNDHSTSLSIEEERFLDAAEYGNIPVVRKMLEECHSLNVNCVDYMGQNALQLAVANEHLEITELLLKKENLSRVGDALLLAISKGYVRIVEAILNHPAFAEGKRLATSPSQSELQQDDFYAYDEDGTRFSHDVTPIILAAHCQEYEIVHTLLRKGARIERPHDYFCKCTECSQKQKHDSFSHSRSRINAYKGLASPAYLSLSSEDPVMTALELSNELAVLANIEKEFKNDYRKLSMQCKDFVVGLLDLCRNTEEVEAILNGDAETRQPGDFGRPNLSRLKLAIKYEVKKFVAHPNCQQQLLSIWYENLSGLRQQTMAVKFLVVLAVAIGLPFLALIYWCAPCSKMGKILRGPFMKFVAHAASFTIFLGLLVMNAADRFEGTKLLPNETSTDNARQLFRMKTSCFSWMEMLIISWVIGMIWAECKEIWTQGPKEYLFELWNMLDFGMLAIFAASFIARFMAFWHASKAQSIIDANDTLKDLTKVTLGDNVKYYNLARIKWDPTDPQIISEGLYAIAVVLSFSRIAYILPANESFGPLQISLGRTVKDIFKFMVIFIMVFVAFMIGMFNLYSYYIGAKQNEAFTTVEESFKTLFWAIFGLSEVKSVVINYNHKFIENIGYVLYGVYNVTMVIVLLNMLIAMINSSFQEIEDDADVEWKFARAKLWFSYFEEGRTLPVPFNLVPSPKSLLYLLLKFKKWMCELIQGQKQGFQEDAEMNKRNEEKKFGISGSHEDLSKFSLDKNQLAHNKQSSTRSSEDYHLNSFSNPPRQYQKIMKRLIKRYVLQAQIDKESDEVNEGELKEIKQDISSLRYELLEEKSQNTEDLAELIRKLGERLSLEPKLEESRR
Compound,outcome [1],outcome [2],outcome [3],outcome [4],inhibition [5],inhibition [6],outcome [7],outcome [8],inhibition [9],outcome [10],outcome [11],outcome [12],inhibition [13],outcome [14],outcome [15],outcome [16],outcome [6],outcome [9],outcome [5],outcome [13]
Oc1ccc(CN2CCc3ccccc3C2)c2cccnc12,inactive,inactive,inactive,inactive,97% (active),45% (active),inactive,inactive,58% (active),inactive,inactive,inactive,19.6% (active),inactive,inactive,inactive,,,,
O=C(c1ccc2c(c1)OCO2)C1CCCN(Cc2cc(F)ccc2-n2cccn2)C1 (stereo unspecified),inactive,inactive,inactive,inactive,87% (active),,inactive,inactive,,inactive,inactive,inactive,32.9% (active),inactive,inactive,inactive,inactive,inactive,,
Cc1ncsc1CCOC(=O)C12CC3CC(CC(C3)C1)C2,inactive,inactive,inactive,inactive,94% (active),,inactive,inactive,,inactive,inactive,inactive,17.8% (active),inactive,inactive,inactive,inactive,inactive,,
CCn1c(=N)n(CC(=O)c2ccc(Br)s2)c2ccccc21,inactive,inactive,inactive,inactive,,,inactive,inactive,59% (active),inactive,inactive,inactive,,inactive,inactive,inactive,inactive,,inactive,inactive
NC(=O)c1nsc(C(=O)N(Cc2ccc(F)cc2)C(C(=O)NCC2CCCO2)c2ccc(O)cc2)c1N (stereo unspecified),inactive,inactive,inactive,inactive,77% (active),,inactive,inactive,,inactive,inactive,inactive,25.6% (active),inactive,inactive,inactive,inactive,inactive,,
CCC(C)NC(C(=O)Nc1ccc(Cl)c([N+](=O)[O-])c1)c1ccccc1 (stereo unspecified),inactive,inactive,inactive,inactive,73% (active),,inactive,inactive,,inactive,inactive,inactive,,inactive,inactive,inactive,inactive,inactive,,inactive
CCCOc1ccc(Br)cc1/C=N/O,inactive,inactive,inactive,inactive,,54% (active),inactive,inactive,,inactive,inactive,inactive,,inactive,inactive,inactive,,inactive,inactive,inactive
Cc1ccccc1Cn1c(=N)n(CC(O)c2ccco2)c2ccccc21 (stereo unspecified),inactive,inactive,inactive,inactive,89% (active),58% (active),inactive,inactive,,inactive,inactive,inactive,33.6% (active),inactive,inactive,inactive,,inactive,,
CN(Cc1cnn(C)c1)C(=O)c1ccc(OC2CCN(CCc3ccccc3)CC2)cc1,inactive,inactive,inactive,inactive,88% (active),59% (active),inactive,inactive,,inactive,inactive,inactive,,inactive,inactive,inactive,,inactive,,inactive
CC1CCc2nc(NC(=O)CN3CCN(Cc4ccc5c(c4)OCO5)CC3)sc2C1 (stereo unspecified),inactive,inactive,inactive,inactive,77% (active),,inactive,inactive,,inactive,inactive,inactive,28.7% (active),inactive,inactive,inactive,inactive,inactive,,
Cc1c(C(=O)NCC(c2ccco2)N(C)C)oc2c(Cl)cccc12 (stereo unspecified),inactive,inactive,inactive,inactive,94% (active),70% (active),inactive,inactive,,inactive,inactive,inactive,,inactive,inactive,inactive,,inactive,,inactive
CCC(C)[C@H](Nc1nc(-c2ccccc2)nc2c1oc1ccccc12)C(=O)O (stereo partly specified),inactive,inactive,inactive,inactive,89% (active),,inactive,inactive,,inactive,inactive,inactive,,inactive,inactive,inactive,inactive,inactive,,inactive
O=C(Nc1ccccc1)N1CCN2C(=O)c3ccccc3C12c1ccccc1 (stereo unspecified),inactive,inactive,inactive,inactive,85% (active),62% (active),inactive,inactive,,inactive,inactive,inactive,,inactive,inactive,inactive,,inactive,,inactive
Cn1c(-c2ccccc2)cnc1NCc1ccccc1,inactive,inactive,inactive,inactive,86% (active),44% (active),inactive,inactive,,inactive,inactive,inactive,38.6% (active),inactive,inactive,inactive,,inactive,,
Clc1cccc(C[n+]2cc(-c3ccccc3)n3c2CCC3)c1,inactive,inactive,inactive,inactive,95% (active),51% (active),inactive,inactive,,inactive,inactive,inactive,15.5% (active),inactive,inactive,inactive,,inactive,,
COc1ccc(Nc2nc(N)c3ccccc3n2)c(OC)c1,inactive,inactive,inactive,inactive,93% (active),,inactive,inactive,,inactive,inactive,inactive,26.1% (active),inactive,inactive,inactive,inactive,inactive,,
